The list is not random: actives were taken first. Their share in the collection is about 3.8%.
GALK inh = inhibitors of human galactokinase (GALK). recombinant GALK, Kinase-Glo ATP luminescence, 1 h. Potency, µM (highest dose often 57.5 µM), inactives show at the highest dose activity, negative = inhibition, most hits filed as inhibitors. 44,000 tested, under 10 active;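 further: plate controls were full GALK reaction for no effect and reaction lacking GALK for full effect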
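5 nM GALK; 35 uM ATP; 100 uM D-galactose; 20 mM HEPES pH 8.0, 5 mM MgCl2, 60 mM NaCl, 1 mM DTT, 0.01% BSA; 1 h RT; Kinase-Glo Plus luminescence.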
NTMT1 inhibitor = blocks human N-terminal methyltransferase 1 activity; NTMT1 MTase-Glo SAH luminescence, purified enzyme; Q9BV86; AID 1645870; hit rate 2.5% among 59,000; Potency, µM (doses to about 114 µM), for the others: at the top dose activity change, negative = inhibition, actives largely listed as inhibitors;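 further: potency means the concentration at half of the fitted maximal effect; plate controls were DMSO vehicle for no effect and no enzyme for full effect; nearly all actives have a fitted effect of over 65% in size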
Target sequence (Q9BV86 whole entry, looked up): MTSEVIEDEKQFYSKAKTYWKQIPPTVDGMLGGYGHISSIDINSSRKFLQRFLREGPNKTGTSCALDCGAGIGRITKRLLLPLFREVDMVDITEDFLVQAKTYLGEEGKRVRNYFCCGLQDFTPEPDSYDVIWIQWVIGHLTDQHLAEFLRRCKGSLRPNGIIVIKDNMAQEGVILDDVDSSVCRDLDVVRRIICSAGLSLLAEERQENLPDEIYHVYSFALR
SKOV3 invasion = inhibitors of ovarian cancer cell adhesion and invasion in omental model | SKOV3ip1-GFP adhesion/invasion on 3D omental model, fluorescence | Potency, µM (doses to about 45.8 µM), without a hit: top-dose activity change, negative = inhibition, usual class: inhibitors | hit rate 0.1% among 46,000 | AID 1963576;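 further: potency means the concentration at half of the fitted maximal effect; plate controls were DMSO wells for no effect and tomatine positive control wells for full effect; nearly all actives have a fitted effect of over 65% in size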
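A 3D layer of primary human omental fibroblasts, mesothelial cells, fibronectin and collagen I, grown 48 hr, received SKOV3ip1-GFP cells in serum-free medium plus compounds at 0.36-46 umol/L. After 2 hr RT and 16 hr 37 C, fixed adherent GFP cells were counted; normalized to DMSO and tomatine.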
B2AR arrestin ag = agonists recruiting beta-arrestin to human beta2-adrenergic receptor | HTLA Tango cells, beta-arrestin recruitment, luciferase luminescence, 18 h | Potency, µM (top dose mostly 46.1 µM), usual class: activators | 44,000 tested, under 10 active;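 further: potency means the concentration at half of the fitted maximal effect; 0% = DMSO and full agonism = EC100 isoproterenol or metaproterenol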
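Luminescence read-out: arrestin recruitment to recombinant beta2-AR releases tTA, inducing luciferase. Cells exposed 18 hr at 37 degrees C to up to 46 microM compound; %Activity from corrected signal, concentration-response curves classified by r2, magnitude and efficacy.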
PTAP-TSG101 blk = TSG101-PTAP interaction inhibition, HIV-1 budding; 44,000 tested, under 10 active; Fluorescence polarization, FITC-PTAP peptide/Tsg101, 20 min; Potency, µM (top dose mostly 115 µM), hits mostly inhibitors; Q99816; further: potency means the concentration at half of the fitted maximal effect; 0% is about no effect
Target sequence (Q99816 whole entry, looked up): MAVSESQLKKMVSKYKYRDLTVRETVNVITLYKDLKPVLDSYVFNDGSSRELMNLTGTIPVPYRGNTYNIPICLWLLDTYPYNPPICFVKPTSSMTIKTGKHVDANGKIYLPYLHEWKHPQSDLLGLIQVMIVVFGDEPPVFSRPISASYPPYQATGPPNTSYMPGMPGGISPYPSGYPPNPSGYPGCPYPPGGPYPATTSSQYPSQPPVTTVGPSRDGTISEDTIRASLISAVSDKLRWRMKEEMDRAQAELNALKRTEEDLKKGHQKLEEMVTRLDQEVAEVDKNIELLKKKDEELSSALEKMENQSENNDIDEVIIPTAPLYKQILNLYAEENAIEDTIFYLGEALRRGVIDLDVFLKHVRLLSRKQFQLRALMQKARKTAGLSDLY
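Read-out is FITC fluorescence polarization. Compounds were added to Tsg101 binding domain (10 uM final), then FITC-PTAP peptide (50 nM final), 20 min at r.t. Total S+P intensity flags fluorescent compounds.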
DRV1 agonist = GPR32 (DRV1) agonism, beta-arrestin recruitment. O75388. CHO-K1 GPR32 beta-arrestin PathHunter luminescence, 90 min; zero percent set by DMSO-only wells. activation, % at 76.9 µM. hit rate 2.5% among 48,000. AID 1346428;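 active means activation of at least 60% and not above a set upper limit, about 1 call in 100 departs from these limits; inconclusive means activation of 40% to 60%, or above that upper limit; inactive means activation under 40%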; further: 0% is about no effect
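PathHunter beta-arrestin recruitment in CHO-K1 cells stably expressing ProLink-tagged GPR32. Cells were exposed to compound for 90 min at 37 C, then chemiluminescence was read after 1 h detection at ambient temperature; DMSO served as basal control.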
Starred values were filed as active, the others as inactive; i = inactive; ? = inconclusive; nt = no result shown; ! = not active in a repeat; [ ] = remark or other dose. Unless noted, the call rests on the fitted dose curve; in most records, active means well fitted curve in the direction sought with a large enough effect; inconclusive means small, poorly fitted or top-dose-only effect, or another doubt; inactive means no such curve, though single readings can be large; an effect the other way counts as inactive or inconclusive.

SMILES	GALK inh	NTMT1 inhibitor	SKOV3 invasion	B2AR arrestin ag	PTAP-TSG101 blk	DRV1 agonist
Cc1ccc(OCCSc2nc3ccc(NC(=O)COc4ccc(F)cc4)cc3s2)cc1	?	11%	i	i	i	11
COc1cc(-n2cnc3cc(-c4ccc(Cl)cc4)sc3c2=O)ccc1OCCN1CCCC1	nt	-7%[57.5 µM]	nt	nt	nt	nt
Cc1cccc(N(C)S(=O)(=O)c2nnc(NC(=O)c3cccs3)s2)c1	-11%	14%	-4%	i	i	73*
CCSc1ncc(Cl)c(C(=O)Nc2sc3c(c2C(=O)NCCCOC)CCCC3)n1	3%	4%	i	i	i	-5
COc1ccc(CCNS(=O)(=O)c2ccc(F)c(C(=O)Nc3ccc(Cl)cc3)c2)cc1OC	0%	9%	-9%	i	i	64*
COc1ccc(CCNc2ncnc3c2cnn3-c2cccc(Cl)c2)cc1	3%	-7%	-1%	i	i	114*
CCn1c(=O)sc2cc(NS(=O)(=O)c3ccc(C)cc3)ccc21	-7%	-3%	-4%	i	i	61*
Cc1cccc(C)c1OCC(=O)Nc1nc(-c2ccc(Br)cc2)ns1	-9%	-15%	i	i	i	-9
Cc1csc(CNc2ncnc3ccc(-c4ccc5c(c4)OCCO5)cc23)c1	nt	1%[57.5 µM]	nt	nt	nt	nt
Cc1cc(NC(=O)C2CCN(S(=O)(=O)c3ccc(Br)s3)CC2)ccc1Br	3%	2%	i	i	i	76*
Cc1cccc(C=NNc2cc(N3CCOCC3)nc(OCCc3ccccn3)n2)c1	nt	22µM*	-31%	nt	nt	nt
CSc1ccc(/C=C/c2nc3ccccc3n2S(=O)(=O)c2cccc(Cl)c2)cc1	13%	6.3µM*	?	i	i	-8
Cc1ccc(Cl)cc1-n1ncc2c(Nc3cccc(C)c3C)ncnc21	3%	5.6µM*	14%	i	i	23
CCCCC1CCC(CCCC(C)CCC(=O)O)CC1 (stereo unspecified)	8%	45µM*	8%	i	i	-7
Cc1ccc(Cl)cc1Nc1nn2c(=O)c3ccc(C(=O)NCc4cccs4)cc3nc2s1	0%	79µM*	-7%	i	i	29
CCc1ccc(-n2c(SCC(=O)NC(C)CC)nc3n[nH]c(C)c3c2=N)cc1 (stereo unspecified)	0%	?	i	i	i	-16
COc1ccc(CCNc2ncnc3c2cnn3-c2ccc(F)cc2)cc1	0%	5%	-4%	i	i	66*
O=C(OCC#CCSc1nnc(-c2cccc3ccccc23)o1)c1cc2ccccc2s1	nt	0%[57.5 µM]	-6%	nt	nt	nt
CCc1ccc(NC(=O)C2CCC(CNS(=O)(=O)c3ccc4c(c3)CC(C)N4C(C)=O)CC2)cc1 (stereo unspecified)	0%	-7%	5%	i	i	19
COc1ccc(-c2cc3nc(N)cc(=O)n3[nH]2)cc1	3%	-11%	21%	i	i	2
COc1ccc(NC(=O)CSc2nnc(-c3cccc(S(=O)(=O)N4CCCC4)c3)n2-c2ccccc2)cc1	nt	3%	nt	nt	nt	nt
Cc1oc2ncnc(N3CCCCC3)c2c1C(=O)NCC1CCN(Cc2ccc(F)cc2)CC1	4%	-1%	10%	i	i	-3
O=c1c(O)c(-c2ccc(O)c(O)c2)oc2cc(O)cc(O)c12	nt	?	-6%	nt	nt	109*!
CC(C)(C)C(=O)Nc1ccc2nc(SCc3ccccc3)sc2c1	-1%	1%	i	i	i	120*
CC(C)(C)C1CCc2c(sc(NC(=O)CCC(=O)O)c2C(=O)Nc2ccccc2C(F)(F)F)C1 (stereo unspecified)	-1%	45µM*	i	i	i	43
SMILES	GALK inh	NTMT1 inhibitor	SKOV3 invasion	B2AR arrestin ag	PTAP-TSG101 blk	DRV1 agonist
COc1ccc2c(CNCc3cccs3)c(C(=O)O)n(Cc3ccc(F)cc3)c2c1	2%	-25%	i	i	i	?
Cc1ccc(NC(=O)c2cc(S(=O)(=O)NCCc3ccc(Cl)cc3)ccc2F)cc1	-6%	-13%	i	i	i	36
COc1ccccc1CNC(=O)c1ccc(N2CCCC2)c(NC(=O)NCc2ccc(C)cc2)c1	-8%	16%	-17%	i	i	-30
Cc1ccccc1-c1ncnn1-c1sc2c(c1C#N)CCCCC2	-2%	?	-5%	i	i	106*
COc1cc(Oc2ccnc3cc(OC)c(OC)cc23)ccc1NC(=O)NC(C)c1nccs1 (stereo unspecified)	nt	79µM*!	-7%	nt	nt	nt
COc1ccc(CNC(=O)C(=O)Nc2cccc(C)c2C)cc1	-1%	4%	-5%	i	i	43
COc1cccc(NC(=O)CSCn2nnc3c(=O)[nH]c(Cc4ccc(F)cc4)nc32)c1	4%	-4%	4%	i	i	5
Cc1nn(Cc2ccccc2Cl)c(C)c1NC(=O)c1cc(C(C)C)on1	0%	nt	-1%	i	i	86*
O=C(Nc1ccccc1C(F)(F)F)N1Cc2ccccc2Oc2ncccc21	-3%	3%	7%	i	i	-20
O=C(O)c1ccc(-c2c[nH]c3ncc(-c4ccccc4)cc23)cc1C1CCCC1	nt	25µM*	-10%	nt	nt	nt
Cc1ccc(C)c(-n2nnc(C(=O)Nc3ccc(Br)cc3)c2C)c1	4%	-10%	-5%	i	i	26
NS(=O)(=O)c1ccc(Cc2c(-c3cccc(-c4ccccc4)c3)nn(-c3nc(C(=O)O)cs3)c2C2CC2)cc1	nt	25µM*	nt	nt	nt	nt
COc1ccc(N2CCN(C(=O)CSCc3ccc(C)cc3)CC2)cc1	?	-16%	-1%	i	i	-25
OCCCn1c(-c2ccc(F)cc2)csc1=Nc1ccc(F)cc1	1%	-1%	i	i	i	-8
COc1ccccc1C(=O)NCC(c1cccnc1)N1CCc2ccccc2C1 (stereo unspecified)	1%	0%	0%	i	i	-38
Oc1cccc(C(Nc2ccccn2)c2ccc3cccnc3c2O)c1Cl (stereo unspecified)	0%	nt	-4%	?	i	81*

Source: PubChem BioAssay
